Calb FLC: C. albicans growth modulation with fluconazole; growth inhibition, % (no concentration beside the values); 300,000 compounds, 0.57% hits; C. albicans CaCi-2 (fluconazole-resistant clinical isolate) + fluconazole, Alamar Blue growth, 48 h;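 active = growth inhibition above about 58% in most replicates, limit read from the data, passing the limit was not always enough; inconclusive = exactly half the replicates above a set limit; inactive = most replicates below a set limit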;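 note: all wells also contain fluconazole at 8 µg/ml as a sub-toxic cotreatment; 0% = median of DMSO wells and 100% = median of geldanamycin control wells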
PP5 inh: inhibitors of human protein phosphatase 5 (PP5); inhibition, % at 6.7 µM; 320,000 compounds, 0.18% hits; purified PP5c, OMFP substrate fluorescence; AID 1987;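 active = inhibition above the campaign's mean inhibition across all tested compounds plus 3 SD, cut at about 9.5% in these data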;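 note: 0% = DMSO only and 100% = 100 µM cantharidin control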
Beta apoptosis: beta cell apoptosis inhibition; AID 435005; INS-1E cytokine-induced death, ATP luminescence, 48 h; percent of positive-control rescue, neutral wells zero; protection from apoptosis, % (concentration not given with the values); 300,000 compounds, 0.8% hits;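 active = Every replicate reaches about 75%, or at least half do and their mean reaches it too, limit read from the data; inconclusive = At least half of replicates reach the limit but their mean does not; inactive = Under half of replicates reach the limit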;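 note: 0% = cytokine-treated negative control wells and 100% = positive control rescue; higher means more ATP so stronger rescue from cytokine killing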
CSC inhib: blocks cancer stem cells | cancer stem cell-like cells viability, luminescence | inhibition, % at 7.5 µM | 300,000 compounds, 1.1% hits | AID 2717; in the data active = inhibition above about 75%; inconclusive = no clear call, values can overlap the other calls; tested in HMLE shEcad cells
PP1 inh: blocks human PP1-alpha phosphatase, a PP5 counter-screen; P62136; purified PP1alpha, OMFP fluorescence; inhibition, % at 6.7 µM; 320,000 compounds, 0.9% hits; AID 2235;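 active = inhibition above the mean inhibition of all tested compounds plus 3 SD, computed separately for each screening campaign, cut at about 15% in these data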
Mdm2-MdmX inh: human Mdm2/MdmX binding inhibition | SaOS-2 split-luciferase Mdm2/MdmX complementation, luminescence | 330,000 compounds, 3% hits | inhibition, % at 8 µM | O15151+Q00987;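 active = inhibition of at least 50% at 8 µM in the primary screen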
Target sequence (O15151 whole entry, looked up): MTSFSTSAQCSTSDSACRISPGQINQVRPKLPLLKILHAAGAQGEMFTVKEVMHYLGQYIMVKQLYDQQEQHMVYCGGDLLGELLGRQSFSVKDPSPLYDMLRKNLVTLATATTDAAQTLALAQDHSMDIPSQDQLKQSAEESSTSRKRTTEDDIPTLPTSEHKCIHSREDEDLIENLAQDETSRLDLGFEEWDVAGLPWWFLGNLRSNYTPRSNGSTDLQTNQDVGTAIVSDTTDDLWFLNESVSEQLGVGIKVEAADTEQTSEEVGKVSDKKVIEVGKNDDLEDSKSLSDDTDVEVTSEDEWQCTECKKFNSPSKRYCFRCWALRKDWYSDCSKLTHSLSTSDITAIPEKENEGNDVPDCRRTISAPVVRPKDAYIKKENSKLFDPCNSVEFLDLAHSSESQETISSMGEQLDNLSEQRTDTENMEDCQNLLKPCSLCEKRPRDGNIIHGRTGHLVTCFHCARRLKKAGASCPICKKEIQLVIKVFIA
Target sequence (Q00987 whole entry, looked up): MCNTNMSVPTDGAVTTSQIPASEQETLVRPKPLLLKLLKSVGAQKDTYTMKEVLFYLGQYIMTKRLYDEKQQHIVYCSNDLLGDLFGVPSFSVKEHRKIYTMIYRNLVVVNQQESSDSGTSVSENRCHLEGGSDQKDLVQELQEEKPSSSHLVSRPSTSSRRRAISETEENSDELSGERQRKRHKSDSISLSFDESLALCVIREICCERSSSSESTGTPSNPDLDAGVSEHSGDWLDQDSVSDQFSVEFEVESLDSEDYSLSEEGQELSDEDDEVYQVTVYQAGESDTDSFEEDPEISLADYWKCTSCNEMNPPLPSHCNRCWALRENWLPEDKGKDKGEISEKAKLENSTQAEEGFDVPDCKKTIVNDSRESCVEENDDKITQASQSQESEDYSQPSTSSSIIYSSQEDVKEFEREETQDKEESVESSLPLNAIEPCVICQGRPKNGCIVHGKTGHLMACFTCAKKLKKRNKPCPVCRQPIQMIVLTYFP
Mdm2-MdmX conf: human Mdm2/MdmX binding inhibition, confirmed. inhibition, % at 8 µM. luminescent assay. shares compounds with Mdm2-MdmX inh. 10,000 compounds, 55% hits; in the data active = inhibition above about 40%
Full FLuc ctr: counter-screen for Mdm2/MdmX inhibitors: full-length luciferase; inhibition, % at 8 µM; SaOS-2 full-length luciferase counterscreen, luminescence; 6,200 compounds, 77% hits; shares compounds with Mdm2-MdmX inh;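 active = mean inhibition at 8 µM reaching about 37%, which flags the compound as non-specific, limit read from the data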;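 note: p53-null SaOS-2 cells with luciferase driven by a doxycycline-inducible promoter; compound on cells about two nights before reading with doxycycline added after day one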
An asterisk follows results filed as active; ? = inconclusive; · = no result given. Rows were chosen to be rich in hits. Some 4.9% of all compounds tested hit in one or more screens of this group.

SMILES	Calb FLC	PP5 inh	Beta apoptosis	CSC inhib	PP1 inh	Mdm2-MdmX inh	Mdm2-MdmX conf	Full FLuc ctr
CCOC(=O)C(C)(C)N(Cc1ccc(Cl)cc1)S(=O)(=O)c1ccc(Cl)c([N+](=O)[O-])c1	-1	4	-1	109*	2	95*	81*	50*
COc1cc(/C=C2\SC(=S)N(CCC(=O)Nc3ccc(O)cc3)C2=O)cc(OC)c1OC	-8	2	4	16	5	92*	15	·
C[C@@]12C(=O)Nc3cc(Cl)ccc3C(=O)N1[C@H]1c3cc(Cl)ccc3OC[C@@H]1[C@@H]2c1ccccc1	·	·	-3	·	·	61*	26	·
O=C(Nc1cccc(-n2cccn2)c1)C1CCCN(Cc2cc3ccccc3[nH]2)C1 (stereo not drawn)	-6	·	·	·	·	28	·	·
CCc1ccc(NC2=CC(=O)C(=O)c3ccccc32)cc1	·	·	·	·	·	70*	65*	85*
CC1CCN(CC(O)COc2ccc(-c3ccccc3)cc2)CC1 (stereo not drawn)	-7	2	·	·	-2	19	·	·
NC1(C#Cc2ccc3oc(=O)c(-n4cc(-c5ccsc5)nn4)cc3c2)CCCCC1	·	-2	-2	14	2	94*	15	·
CC(=O)Nc1ccc(NS(=O)(=O)c2cc(-c3cnc(C4CC4)o3)ccc2C)cc1	20	3	9	17	3	3	·	·
CCn1nc(C)c(CNC(=O)CC2C(=O)NCCN2CC(C)(C)C)c1C (stereo not drawn)	-4	0	0	13	-5	-5	·	·
C=CCN1C(=O)[C@@H]2Cc3c([nH]c4ccccc34)C(c3cc(OC)c(OC)c(OC)c3)N2C1=S (stereo partly drawn)	4	2	7	28	3	51*	22	·
CCn1c2c(c(=N)c3c1CCC3)CCC2	-9	0	-2	9	0	3	·	·
Cc1cc(NCCCn2ccnc2)n2nc(C)c(-c3ccccc3)c2n1	26	-1	11	-4	1	-26	·	·
CC1(C)CC(=O)C=C(NC2=CC3OC(c4ccccc4)OCC3OC2=O)C1 (stereo not drawn)	-9	2	-40	14	-4	70*	34	54*
COc1cc2c(cc1OC)CN(c1nc(CN3CCOCC3)nc3sc4c(c13)CCCC4)CC2	10	2	2	45	4	46	·	·
CC[n+]1c(C)sc2c3ccsc3ccc21	7	3	-17	-6	-2	-10	·	·
Cc1ccc(Cn2ncc(Cl)c(Cl)c2=O)cc1	-12	0	-14	-8	-3	80*	51*	5
CCCn1c(CC)nc([N+](=O)[O-])c1Sc1ccc(C)cc1	-3	0	-16	-9	-2	64*	12	·
S=C(NCCc1ccccc1)NC1CCCCCC1	-20	2	3	-2	-1	-66	·	·
COc1ccc(CN(CCC(C)C)S(=O)(=O)c2ccccc2Br)cc1	·	·	·	·	·	-25	·	·
CC1CCN(CC(CS(=O)(=O)c2ccc([N+](=O)[O-])cc2)N2CCC(C)CC2)CC1 (stereo not drawn)	-18	0	-31	?	-1	100*	100*	50*
CCCCn1c(N)c(N(CCOC)C(=O)C2CC(=O)N(c3ccc(CC)cc3)C2)c(=O)[nH]c1=O (stereo not drawn)	·	-3	0	-11	1	-16	·	·
O=C1N/C(=N\N=C\c2cccs2)SC1Cc1ccc(Cl)cc1Cl (stereo not drawn)	-3	2	-5	39	3	74*	51*	70*
CC(=O)Nc1ccc(-c2cc(NC(C)=O)n(-c3ccccc3)n2)cc1	5	3	3	1	-4	17	·	·
COc1cc(NC(=O)c2cc(-c3ccccc3Cl)on2)cc(OC)c1OC	13	5	39	49	11	65*	54*	52*
CCOC(=O)N1CCN(S(=O)(=O)c2ccc(C(=O)NNc3nc4c(C)cccc4s3)cc2)CC1	0	5	55	·	5	53*	41*	47*

Compound activity as filed in PubChem BioAssay.
